Structures are written as SMILES. Records with an inconclusive call do not appear. Active and inactive are the calls of the source. The call rests on the fitted dose curve; in most records, active means well fitted inhibition curve with a large enough effect; inconclusive means small, poorly fitted or top-dose-only effect; inactive means no such curve, though single readings can be large or run the other way.
Potency means the concentration at half of the fitted maximal effect.

A short description of this test: BET inhibitor-based combinations targeting novel dependencies in MECOM-rearranged (r) AML: MV-4-11 cell line (AID 2202233). Further: nearly all actives have a fitted effect of over 45% in size. Particulars: MV-4-11 AML viability, CellTiter-Glo luminescence, 48 h; series mostly up to 46 µM. Summed up:
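First, 500 cells per well were seeded; next, drugs were pinned as 11-point doses; then plates sat 48 hr in the incubator; finally CellTiter-Glo was added and luminescence read, with AUC and Z-AUC computed.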
(Cellular ATP, detected with luciferase, serves as a proxy for viable cell number.)
As to `CCCOc1ccc(C(=O)OCCN(CC)CC)cc1N`, the Potency entry was “inactive”.

As for `Oc1c(Cl)cc(Cl)c2cccnc12`, the Potency was 11.8 µM (active).

With `COc1cccc2c1CCCC2CCCN1CCN(C2CCCCC2)CC1` (stereo unspecified), the Potency was 16.6 µM (active).

Turning to `CC(=O)O[C@H]1C[C@@H]2CC[C@@H]3[C@H](CC[C@@]4(C)[C@H]3C[C@H]([N+]3(C)CCCCC3)[C@@H]4OC(C)=O)[C@@]2(C)C[C@@H]1N1CCCCC1`, the Potency entry was “inactive”.

As to `C[C@@H](CN1CC(=O)NC(=O)C1)N1CC(=O)NC(=O)C1`, the Potency is 14.8 µM (active).

In the case of `O=c1ccn([C@@H]2O[C@H](CO)[C@H](O)[C@@H]2F)c(=O)[nH]1`, the Potency entry is “inactive”.

As for `COc1ccc(Cn2ccc3ccc(C(=O)NO)cc32)cc1`, the Potency was 20.9 µM (active).

Consider `OC[C@@H](O)[C@@H](O)[C@H](O)[C@@H](O)CO`, for which the Potency entry was “inactive”.

Consider `CC1(C)CCC2=C(O1)c1ccccc1C(=O)C2=O`, for which the Potency was 18.6 µM (active).

For `C[C@@H]1CN(CC(=O)Nc2ccc3c(c2)Cc2cccc(-c4cc(=O)cc(N5CCOCC5)o4)c2S3)C[C@H](C)O1`, the Potency was 14.8 µM (active).

As for `CN(C)CCc1c[nH]c2ccc(CS(=O)(=O)N3CCCC3)cc12`, the Potency result is “inactive”.

Take `CC(Cc1ccc(O)c(O)c1)(NN)C(=O)O` (stereo unspecified): the Potency result is “inactive”.

With `Clc1ccc(C(Cn2ccnc2)OCc2ccc(Sc3ccccc3)cc2)c(Cl)c1` (stereo unspecified), the Potency is 14.8 µM (active).

For `O=C(/C=C\n1cnc(-c2cc(C(F)(F)F)cc(C(F)(F)F)c2)n1)NNc1cnccn1`, the Potency was 0.525 µM (active).

On to `Nc1nc(Cl)nc2c1ncn2[C@H]1C[C@H](O)[C@@H](CO)O1`, for which the Potency is 0.0934 µM (active).

As to `N[C@@H](CC(=O)N1CCn2c(nnc2C(F)(F)F)C1)Cc1cc(F)c(F)cc1F`, the Potency entry was “inactive”.

The values above are taken from PubChem BioAssay (NCATS).
